According to PubChem BioAssay (NCATS):
Values joined by “and” are separate entries in the source; they are usually repeats but may differ in a detail not shown here. Equal entries are not always repeated. Results filed as inconclusive are left out. Where a call stands in place of a potency, no number is given. Active and inactive are the calls of the source. Calls follow the shape of the full dose curve.

Assay: Primary qHTS to identify inhibitors of SARS-CoV-2 cell entry (AID 1645846); also: nearly all actives have a fitted effect of over 45% in size
Details: SARS-CoV-2 pseudovirus cell entry assay, luminescence; activity change, negative = inhibition: at 57.1 µM (top of the series) unless noted; series mostly up to 57.1 µM
How it was run: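 HEK293 cells stably expressing human ACE2, pre-treated 1 h with compound, then infected with MLV particles pseudotyped with Wuhan-Hu-1 spike (C-terminal 19-aa truncation). Luciferase luminescence after 48 h at 37 °C, normalised to spike PP and bald PP.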
Potency is read from the fitted curve at half-maximal effect.

Row | SMILES | activity change, negative = inhibition | Potency
1 | CC(=O)N[C@H]1[C@H]([C@H](O)[C@H](O)CO)OC(C(=O)O)=C[C@@H]1N=C(N)N | -0.176% | –
2 | CC(O)COc1ccccc1 (centres undefined) | – | inactive
3 | CCn1cc(C(=O)O)c(=O)c2cc(F)c(N3CCN(C)CC3)cc21 | – | inactive
4 | CN(C)CCOC(c1ccccc1)c1ccccc1 | -13.9% | –
5 | CN1CCN(c2c(F)cc3c(=O)c(C(=O)O)cn(CCF)c3c2F)CC1 | 2.09% | –
6 | Cc1c(F)cc2c(=O)c(C(=O)O)cn3c2c1CCC3C (centres undefined) | – | inactive
7 | COc1cc(OC)cc(OC)c1 | – | inactive
8 | CCN[C@@H]1C[C@H](N)[C@@H](OC2OC(CN)=CCC2N)[C@H](O)[C@H]1O[C@H]1OC[C@](C)(O)[C@H](NC)[C@H]1O (some centres undefined) | 42.9% [at 0.702 µM] | –
9 | CN(Cc1ccc(C(C)(C)C)cc1)Cc1cccc2ccccc12 | 2.25% | –
10 | C[C@@H]1C[C@H]2[C@@H]3CCC4=CC(=O)C=C[C@]4(C)[C@@]3(Cl)[C@@H](O)C[C@]2(C)[C@@]1(OC(=O)c1ccco1)C(=O)CCl | -22.6% | –
11 | C1CCN2C[C@@H]3C[C@@H](CN4CCCC[C@@H]34)[C@H]2C1 | -16.5% | –
12 | N[C@@H](CSSC[C@H](N)C(=O)O)C(=O)O | -10.6% [at 0.702 µM] | –
13 | CCCCCC1Nc2cc(C(F)(F)F)c(S(N)(=O)=O)cc2S(=O)(=O)N1 (centres undefined) | – | inactive
14 | CCCCC(=O)O[C@]1(C(=O)CO)[C@@H](C)C[C@H]2[C@@H]3CCC4=CC(=O)C=C[C@]4(C)[C@@]3(F)[C@@H](O)C[C@@]21C | – | inactive
15 | Cc1c(C(=O)NN2CCCCC2)nn(-c2ccc(Cl)cc2Cl)c1-c1ccc(Cl)cc1 | -26.4% | –
16 | CC(C)(C)CC(=O)OCC(=O)[C@@]1(O)CC[C@H]2[C@@H]3CCC4=CC(=O)C=C[C@]4(C)[C@H]3[C@@H](O)C[C@@]21C | – | inactive
17 | O=C(O)/C=C/c1ccc(Cn2ccnc2)cc1 | – | inactive
18 | NC(N)=N/N=C/c1c(Cl)cccc1Cl | -25.8% | –
19 | Cc1cccc(C)c1NC(=O)C(C)N (centres undefined) | 4.4% | –
20 | CC1=C(C)C(=O)C(C(CCCCCC(=O)O)c2ccccc2)=C(C)C1=O (centres undefined) | – | inactive

Row | SMILES | activity change, negative = inhibition | Potency
21 | CC(C)Cc1ccc(C(C)C(=O)OCc2ccccn2)cc1 (centres undefined) | -13.1% | –
22 | O=C(O)CCc1nc(-c2ccccc2)c(-c2ccccc2)o1 | 2.68% | –
23 | CC(C)NCC(O)COc1ccc(COCCOC(C)C)cc1 (centres undefined) | – | inactive
24 | NCCc1ccc(O)c(O)c1 | -18% and -6.68% | –
25 | O=C1OC2(c3ccc(O)cc3Oc3cc(O)ccc32)c2ccccc21 | – | inactive
26 | O=C(CCCN1CC=C(n2c(=O)[nH]c3ccccc32)CC1)c1ccc(F)cc1 | – | inactive
27 | O=C(O)CCNC(=O)c1ccccc1 | – | inactive
28 | CC(C)N=C(N)/N=C(\N)Nc1ccc(Cl)cc1 | – | inactive
29 | C=CC[N+]1([C@H]2C[C@H]3[C@@H]4CC[C@H]5C[C@H](OC(C)=O)[C@@H](N6CCCCC6)C[C@]5(C)[C@H]4CC[C@]3(C)[C@H]2OC(=O)CC)CCCCC1 | – | inactive
30 | C#CCN(C)Cc1ccccc1 | – | inactive
31 | C=CCc1ccccc1OCC(O)CNC(C)C (centres undefined) | -22.8% | –
32 | COC(=O)C1=C(C)NC(C)=C(C(=O)OCCCN2CCC(c3ccccc3)(c3ccccc3)CC2)C1c1cccc([N+](=O)[O-])c1 (centres undefined) | – | 8.91 µM (active)
33 | CC(=O)[C@H]1CC[C@H]2[C@@H]3CC=C4C[C@@H](O)CC[C@]4(C)[C@H]3CC[C@]12C | – | inactive
34 | O=c1cc(CO)occ1O | – | inactive
35 | CCOC(=O)c1c(N)sc2c1CCN(Cc1ccccc1)C2 | – | inactive
36 | CC(=O)Oc1ccc(C(c2ccc(OC(C)=O)cc2)c2ccccn2)cc1 | – | inactive
37 | Cc1cc(O)c(C(C)C)cc1Cl | – | inactive
38 | CCOCCOC(=O)/C=C/c1ccc(OC)cc1 | – | inactive
39 | NS(=O)(=O)c1cc2c(cc1Cl)NC(CSCc1ccccc1)=NS2(=O)=O | -3.7% | –
